Inconclusive results are not listed. Entries that show only a call come without a potency. A number with no mark means an inactive call. Calls of active or inactive are those of the source. The call rests on the fitted dose curve; in most records, active means well fitted curve in the direction sought with a large enough effect; inconclusive means small, poorly fitted or top-dose-only effect, or another doubt; inactive means no such curve, though single readings can be large; an effect the other way counts as inactive or inconclusive.
Experiments:
[1] = test system: MKL-1; test: qHTS assay to identify novel small-molecules to repurpose for Merkel cell carcinoma treatment (AID 1296009); details: MCC and control cell lines, CellTiter-Glo viability, 72 h; series mostly up to 46 µM; further: nearly all actives have a fitted effect of over 60% in size; further: potency means the concentration at half of the fitted maximal effect
Procedure, shortened: (§1)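 Cell viability, measured as CellTiter-Glo luminescence, was normalized between DMSO and no-cell wells. The cells had been exposed to 8- or 11-point compound dilutions for 72 hr at 37 degree celsius.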

[2] = test system: MKL-2; test: as above; details: MCC and control cell lines, CellTiter-Glo viability, 72 h; series mostly up to 46 µM
Procedure, shortened: as §1

[3] = test system: UISO; test: as above; details: MCC and control cell lines, CellTiter-Glo viability, 72 h; series mostly up to 46 µM
Procedure, shortened: as §1

[4] = test system: WaGa; test: as above; details: MCC and control cell lines, CellTiter-Glo viability, 72 h; series mostly up to 46 µM
Procedure, shortened: as §1

[5] = test system: C33A; test: Primary qHTS to identify gynecologic anti-cancer compounds using libraries of approved drugs and bioactive compounds (AID 1345084); details: Gynecologic cancer cell panel viability, ATPlite luminescence, 48 h; series mostly up to 57.5 µM; further: nearly all actives have a fitted effect of over 55% in size; further: potency means the concentration at half of the fitted maximal effect
Procedure, shortened: (§2)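 Five-point cytotoxicity, 48 h drug exposure at 37 C, 5% CO2, on cells seeded 16 h beforehand. ATP content read by ATPlite luminescence.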

[6] = test system: CASKI; test: as above; details: Gynecologic cancer cell panel viability, ATPlite luminescence, 48 h; series mostly up to 57.5 µM
Procedure, shortened: as §2

[7] = test system: Es-2; test: as above; details: Gynecologic cancer cell panel viability, ATPlite luminescence, 48 h; series mostly up to 57.5 µM
Procedure, shortened: as §2

[8] = test system: HeLa; test: as above; details: Gynecologic cancer cell panel viability, ATPlite luminescence, 48 h; series mostly up to 57.5 µM
Procedure, shortened: as §2

[9] = test system: Hek293T; test: as above; details: Gynecologic cancer cell panel viability, ATPlite luminescence, 48 h, control line for the selectivity index; series mostly up to 57.5 µM
Procedure, shortened: as §2

[10] = test system: JEG-3; test: as above; details: Gynecologic cancer cell panel viability, ATPlite luminescence, 48 h; series mostly up to 57.5 µM
Procedure, shortened: as §2

[11] = test system: PA-1; test: as above; details: Gynecologic cancer cell panel viability, ATPlite luminescence, 48 h; series mostly up to 57.5 µM
Procedure, shortened: as §2

[12] = test system: SKOV3; test: as above; details: Gynecologic cancer cell panel viability, ATPlite luminescence, 48 h; series mostly up to 57.5 µM
Procedure, shortened: as §2

[13] = test system: Tov-21-G; test: as above; details: Gynecologic cancer cell panel viability, ATPlite luminescence, 48 h; series mostly up to 57.5 µM
Procedure, shortened: as §2

[14] = test system: Tov112D; test: as above; details: Gynecologic cancer cell panel viability, ATPlite luminescence, 48 h; series mostly up to 57.5 µM
Procedure, shortened: as §2

[15] = Drug repurposing screens with cells derived from glioblastoma tumor samples (AID 1345199); details: GBM patient neurospheres viability, ATP luminescence, 48 h; further: nearly all actives have a fitted effect of over 40% in size
Procedure, shortened: (§3)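 Primary testing used CD133+ neurospheres from four GBM patients, seven concentrations, 48 h exposure and ATP-based viability; confirmation added three slower-growing patient lines.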

[16] = test system: astro; test: as above; details: viability, ATP luminescence, 48 h; series mostly up to 45.9 µM
Procedure, shortened: as §3

[17] = test system: OV90; test: Primary qHTS to identify gynecologic anti-cancer compounds using libraries of approved drugs and bioactive compounds (AID 1345084); details: Gynecologic cancer cell panel viability, ATPlite luminescence, 48 h; series mostly up to 57.5 µM; further: nearly all actives have a fitted effect of over 55% in size; further: potency means the concentration at half of the fitted maximal effect
Procedure, shortened: as §2

[18] = at 45.9 µM (top of the series), tumour line B
[19] = at 45.9 µM (top of the series), tumour line D
[20] = at 46 µM (top of the series), tumour line A
[21] = at 46.1 µM (top of the series), tumour line C

| Compound | Potency [1] | Potency [2] | Potency [3] | Potency [4] | Potency [5] | Potency [6] | Potency [7] | Potency [8] | Potency [9] | Potency [10] | Potency [11] | Potency [12] | Potency [13] | Potency [14] | activity, negative = cell killing [15, 18] [%] | activity, negative = cell killing [15, 19] [%] | activity, negative = cell killing [15, 20] [%] | activity, negative = cell killing [15, 21] [%] | Potency [16] | Potency [17] |
| --- | --- | --- | --- | --- | --- | --- | --- | --- | --- | --- | --- | --- | --- | --- | --- | --- | --- | --- | --- | --- |
| COc1ccc2c(c1)c(CC(=O)O)c(C)n2C(=O)c1ccc(Cl)cc1 | inactive | inactive | inactive | inactive | inactive | inactive | inactive | inactive | inactive | inactive | inactive | inactive | inactive | inactive | -14.6 | -6.82 | -26.1 | -12.3 | inactive |  |
| COc1cc2c(c(OC)c1OC)-c1ccc(OC)c(=O)cc1[C@@H](NC(C)=O)CC2 |  | inactive | inactive | inactive |  |  |  |  |  |  |  |  |  |  |  |  |  |  |  | 282 nM (active) |
| CCOC(=O)c1ncn2c1CN(C)C(=O)c1cc(F)ccc1-2 |  |  |  |  | inactive | inactive | inactive | inactive | inactive | inactive | inactive | inactive | inactive | inactive | -16 | 3.15 |  | 4.97 | inactive | inactive |
| CN(Cc1cnc2nc(N)nc(N)c2n1)c1ccc(C(=O)N[C@@H](CCC(=O)O)C(=O)O)cc1 | 10500 nM (active) | inactive |  |  |  |  |  | 199 nM (active) | 158 nM (active) | 316 nM (active) |  | inactive | 100 nM (active) |  | 5.57 | 3.85 | 1.95 | -0.888 | inactive |  |

From PubChem BioAssay (NCATS)
